“And” between values parts separate entries of the source, which are not always exact repeats. Equal entries are not always repeated. In all, about 5,500 compounds went through this assay and about 2,000 (36%) were called active. Not shown: some 18% with an inconclusive outcome. Cut-off read from the data, not from the text of the source: active = normalized growth mostly below about 0.91 (no sharp cut-off); inconclusive = no clear call, values can overlap the other calls; inactive = mostly above about 0.92. The list shows a part of the results.
Assay: chemical genetic growth profiling, strain panel (AID 1159580);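 note: tested at 20 µM; growth read once vehicle control cultures reached saturation at 30 °C; 1 = growth at the plate median or of vehicle wells; lower values mean less growth of the strain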
Conditions: growth OD

Measured: normalized growth

CNCCCC12CCC(c3ccccc31)c1ccccc12
inactive: S. cerevisiae deletion strains, locus YJR075W, strain HOC1, stronger effect = lower value 0.991 and 0.989 | S. cerevisiae deletion strains, locus YKL009W, strain mrt4, stronger effect = lower value 0.978 | S. cerevisiae deletion strains, locus YKL068W, stronger effect = lower value 0.983 | S. cerevisiae deletion strains, locus YKL085W, strain MDH1 (second series), stronger effect = lower value 0.982 | S. cerevisiae deletion strains, locus YKL085W, strain MDH1, stronger effect = lower value 0.982 | S. cerevisiae deletion strains, locus YKL160W, strain elf1, stronger effect = lower value 0.968 | S. cerevisiae deletion strains, locus YKR001C, strain vps1, stronger effect = lower value 1.02 | S. cerevisiae deletion strains, locus YKR026C, strain gcn3, stronger effect = lower value 0.979 | S. cerevisiae deletion strains, locus YKR091W, strain srl3, stronger effect = lower value 0.973 | S. cerevisiae deletion strains, locus YLL001W, strain dnm1, stronger effect = lower value 1.01 | S. cerevisiae deletion strains, locus YLL026W, stronger effect = lower value 0.97 | S. cerevisiae deletion strains, locus YLL041C, strain sdh2, stronger effect = lower value 0.98 | S. cerevisiae deletion strains, locus YLR027C, strain aat2, stronger effect = lower value 0.964 | S. cerevisiae deletion strains, locus YLR039C, strain RIC1, stronger effect = lower value 1.29 | S. cerevisiae deletion strains, locus YLR058C, strain SHM2, stronger effect = lower value 0.984 | S. cerevisiae deletion strains, locus YLR102C, strain apc9, stronger effect = lower value 0.992 | S. cerevisiae deletion strains, locus YLR113W, strain HOG1, stronger effect = lower value 1.01 | S. cerevisiae deletion strains, locus YLR221C, strain rsa3, stronger effect = lower value 0.998 | S. cerevisiae deletion strains, locus YLR258W, strain gsy2, stronger effect = lower value 0.974 | S. cerevisiae deletion strains, locus YLR262C, strain YPT6 (second series), stronger effect = lower value 0.937 | S. cerevisiae deletion strains, locus YLR262C, strain YPT6, stronger effect = lower value 1.32 | S. cerevisiae deletion strains, locus YLR268W, strain sec22, stronger effect = lower value 0.975 | S. cerevisiae deletion strains, locus YLR320W, strain mms22, stronger effect = lower value 0.992 | S. cerevisiae deletion strains, locus YLR330W, strain CHS5, stronger effect = lower value 0.993 | S. cerevisiae deletion strains, locus YLR342W, strain FKS1 (second series), stronger effect = lower value 0.944 | S. cerevisiae deletion strains, locus YLR342W, strain FKS1, stronger effect = lower value 0.954 | S. cerevisiae deletion strains, locus YLR357W, strain rsc2, stronger effect = lower value 0.968 | S. cerevisiae deletion strains, locus YLR370C, strain arc18, stronger effect = lower value 0.98 | S. cerevisiae deletion strains, locus YLR371W, strain rom2, stronger effect = lower value 0.963 | S. cerevisiae deletion strains, locus YLR384C, strain iki3, stronger effect = lower value 0.989 | S. cerevisiae deletion strains, locus YLR418C, strain cdc73, stronger effect = lower value 0.857 | S. cerevisiae deletion strains, locus YML016C, strain PPZ1, stronger effect = lower value 0.986 | S. cerevisiae deletion strains, locus YML032C, strain rad52, stronger effect = lower value 0.963 | S. cerevisiae deletion strains, locus YML120C, strain ndi1, stronger effect = lower value 0.976 | S. cerevisiae deletion strains, locus YML124C, strain tub3, stronger effect = lower value 0.995 | S. cerevisiae deletion strains, locus YMR058W, strain fet3, stronger effect = lower value 0.952 | S. cerevisiae deletion strains, locus YMR078C, strain ctf18, stronger effect = lower value 0.984 | S. cerevisiae deletion strains, locus YMR125W, strain sto1, stronger effect = lower value 0.939 | S. cerevisiae deletion strains, locus YMR129W, stronger effect = lower value 0.979 | S. cerevisiae deletion strains, locus YMR205C, strain PFK2, stronger effect = lower value 0.999 | S. cerevisiae deletion strains, locus YMR223W, strain ubp8, stronger effect = lower value 0.951 | S. cerevisiae deletion strains, locus YMR231W, strain pep5, stronger effect = lower value 0.985 | S. cerevisiae deletion strains, locus YMR263W, strain SAP30, stronger effect = lower value 0.992 and 1 | S. cerevisiae deletion strains, locus YMR307W, strain GAS1, stronger effect = lower value 0.979 | S. cerevisiae deletion strains, locus YNL067W, strain RPL9B, stronger effect = lower value 1 | S. cerevisiae deletion strains, locus YNL071W, strain lat1, stronger effect = lower value 0.986 | S. cerevisiae deletion strains, locus YNL128W, strain TEP1, stronger effect = lower value 1.03 | S. cerevisiae deletion strains, locus YNL153C, strain GIM3, stronger effect = lower value 1 | S. cerevisiae deletion strains, locus YNL175C, strain NOP13, stronger effect = lower value 1.02 | S. cerevisiae deletion strains, locus YNL183C, strain NPR1, stronger effect = lower value 0.949 | S. cerevisiae deletion strains, locus YNL197C, strain WHI3, stronger effect = lower value 1.03 | S. cerevisiae deletion strains, locus YNL209W, strain ssb2, stronger effect = lower value 0.967 | S. cerevisiae deletion strains, locus YNL224C, strain SQS1, stronger effect = lower value 1.01 | S. cerevisiae deletion strains, locus YNL233W, strain BNI4, stronger effect = lower value 0.954 | S. cerevisiae deletion strains, locus YNL248C, strain rpa49, stronger effect = lower value 0.932 | S. cerevisiae deletion strains, locus YNL250W, strain rad50, stronger effect = lower value 0.982 | S. cerevisiae deletion strains, locus YNL271C, strain bni1, stronger effect = lower value 0.993 | S. cerevisiae deletion strains, locus YNL298W, strain CLA4, stronger effect = lower value 0.967 | S. cerevisiae deletion strains, locus YNL307C, strain MCK1, stronger effect = lower value 0.978 | S. cerevisiae deletion strains, locus YNL322C, strain KRE1 (second series), stronger effect = lower value 0.976 | S. cerevisiae deletion strains, locus YNR049C, strain mso1, stronger effect = lower value 0.971 | S. cerevisiae deletion strains, locus YNR052C, strain pop2, stronger effect = lower value 0.962 | S. cerevisiae deletion strains, locus YOL012C, strain htz1 0.584 | S. cerevisiae deletion strains, locus YOL147C, strain pex11, stronger effect = lower value 0.987 | S. cerevisiae deletion strains, locus YOR001W, strain rrp6, stronger effect = lower value 0.992 | S. cerevisiae deletion strains, locus YOR061W, strain CKA2, stronger effect = lower value 0.991 | S. cerevisiae deletion strains, locus YOR069W, strain VPS5, stronger effect = lower value 0.993 | S. cerevisiae deletion strains, locus YOR070C, strain gyp1, stronger effect = lower value 0.983 | S. cerevisiae deletion strains, locus YOR080W, strain dia2, stronger effect = lower value 0.951 | S. cerevisiae deletion strains, locus YOR083W, strain WHI5 (second series), stronger effect = lower value 0.999 | S. cerevisiae deletion strains, locus YOR083W, strain WHI5, stronger effect = lower value 0.913 | S. cerevisiae deletion strains, locus YOR106W, strain vam3, stronger effect = lower value 0.95 | S. cerevisiae deletion strains, locus YOR136W, strain idh2, stronger effect = lower value 0.99 | S. cerevisiae deletion strains, locus YOR144C, strain elg1, stronger effect = lower value 0.997 | S. cerevisiae deletion strains, locus YOR184W, strain ser1, stronger effect = lower value 1.02 | S. cerevisiae deletion strains, locus YOR231W, strain MKK1, stronger effect = lower value 1.02 | S. cerevisiae deletion strains, locus YOR265W, strain rbl2, stronger effect = lower value 0.983 | S. cerevisiae deletion strains, locus YOR270C, strain vph1, stronger effect = lower value 0.927 | S. cerevisiae deletion strains, locus YOR290C, strain snf2, stronger effect = lower value 0.94 | S. cerevisiae deletion strains, locus YOR316C, strain cot1, stronger effect = lower value 0.991 | S. cerevisiae deletion strains, locus YPL051W, strain arl3, stronger effect = lower value 0.938 | S. cerevisiae deletion strains, locus YPL055C, strain LGE1, stronger effect = lower value 0.982 | S. cerevisiae deletion strains, locus YPL078C, strain atp4, stronger effect = lower value 0.967 | S. cerevisiae deletion strains, locus YPL106C, strain sse1, stronger effect = lower value 0.975 | S. cerevisiae deletion strains, locus YPL240C, strain hsp82, stronger effect = lower value 0.984 | S. cerevisiae deletion strains, locus YPL241C, strain CIN2, stronger effect = lower value 0.991 and 0.996 | S. cerevisiae deletion strains, locus YPL256C, strain CLN2, stronger effect = lower value 0.995 | S. cerevisiae deletion strains, locus YPR119W, strain clb2, stronger effect = lower value 0.992 | S. cerevisiae deletion strains, locus YPR141C, strain kar3, stronger effect = lower value 0.979 | S. cerevisiae deletion strains, locus YPR163C, strain tif3, stronger effect = lower value 0.994 | S. cerevisiae deletion strains, locus YPR167C, strain met16, stronger effect = lower value 0.996 | S. cerevisiae deletion strains, strain wtn01, stronger effect = lower value 0.964 | S. cerevisiae strains, strain wild type, stronger effect = lower value 0.993

Source: PubChem BioAssay AID1159580 (chemical genetic matrix, 2015)
